Only a selection was taken, and hits are over-represented in it overall.
KDM5B inh: KDM5B demethylase inhibition. Q9UGL1. KDM5B demethylase, FDH-coupled NADH fluorescence (FDH is formaldehyde dehydrogenase). Potency, µM (top dose mostly 57.7 µM), actives largely listed as inhibitors. actives 2.6% (n = 220,000); active = well fitted inhibition curve with a large enough effect; note: 0% is about no effect; nearly all actives have a fitted effect of over 70% in size
Target sequence (Q9UGL1 whole entry, looked up): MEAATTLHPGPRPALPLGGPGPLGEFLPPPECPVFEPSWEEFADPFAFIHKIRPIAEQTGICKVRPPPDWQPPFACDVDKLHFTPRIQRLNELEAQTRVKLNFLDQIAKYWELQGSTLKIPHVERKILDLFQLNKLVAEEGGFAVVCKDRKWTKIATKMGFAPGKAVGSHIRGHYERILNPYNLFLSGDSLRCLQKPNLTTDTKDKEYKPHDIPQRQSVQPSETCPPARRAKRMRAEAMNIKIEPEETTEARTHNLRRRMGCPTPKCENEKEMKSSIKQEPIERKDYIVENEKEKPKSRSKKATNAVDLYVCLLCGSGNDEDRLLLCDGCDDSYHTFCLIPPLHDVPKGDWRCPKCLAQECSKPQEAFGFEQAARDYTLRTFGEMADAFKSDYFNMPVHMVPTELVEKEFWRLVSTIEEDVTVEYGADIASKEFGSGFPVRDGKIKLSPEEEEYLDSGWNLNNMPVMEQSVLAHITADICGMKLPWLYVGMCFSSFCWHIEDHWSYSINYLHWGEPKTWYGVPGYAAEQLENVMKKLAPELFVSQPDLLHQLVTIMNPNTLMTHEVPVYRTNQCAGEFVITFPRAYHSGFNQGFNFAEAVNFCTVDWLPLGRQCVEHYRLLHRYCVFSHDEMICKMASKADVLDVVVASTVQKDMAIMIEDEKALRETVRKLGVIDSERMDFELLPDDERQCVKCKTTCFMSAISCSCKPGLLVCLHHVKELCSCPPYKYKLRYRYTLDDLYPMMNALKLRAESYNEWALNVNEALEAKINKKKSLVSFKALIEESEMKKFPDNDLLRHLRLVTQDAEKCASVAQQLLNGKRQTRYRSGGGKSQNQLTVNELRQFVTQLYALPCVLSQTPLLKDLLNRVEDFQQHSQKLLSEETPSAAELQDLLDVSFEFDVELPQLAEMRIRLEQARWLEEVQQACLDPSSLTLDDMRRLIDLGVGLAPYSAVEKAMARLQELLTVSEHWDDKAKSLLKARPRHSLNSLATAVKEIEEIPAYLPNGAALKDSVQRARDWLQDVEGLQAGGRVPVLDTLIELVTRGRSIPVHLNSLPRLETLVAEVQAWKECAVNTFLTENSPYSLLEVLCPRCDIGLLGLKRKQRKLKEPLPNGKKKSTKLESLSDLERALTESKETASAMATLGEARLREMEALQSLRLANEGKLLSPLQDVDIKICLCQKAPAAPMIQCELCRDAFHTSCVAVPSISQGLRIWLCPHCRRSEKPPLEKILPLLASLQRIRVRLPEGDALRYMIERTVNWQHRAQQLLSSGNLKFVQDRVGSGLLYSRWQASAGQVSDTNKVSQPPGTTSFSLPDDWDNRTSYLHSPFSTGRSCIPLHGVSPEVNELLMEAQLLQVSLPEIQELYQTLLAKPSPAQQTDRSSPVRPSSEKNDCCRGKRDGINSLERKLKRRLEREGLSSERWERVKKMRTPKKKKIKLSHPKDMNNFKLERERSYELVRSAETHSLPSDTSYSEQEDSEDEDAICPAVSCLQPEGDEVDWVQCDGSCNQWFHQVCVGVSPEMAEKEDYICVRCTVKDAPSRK
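qHTS format, multiple compound concentrations. Buffer 50 mM HEPES pH 7.5/0.01% Tween-20; 200 nM KDM5BΔAP final; 10 min compound preincubation; substrate-mix levels 12.5 µM peptide, 25 µM α-KG, 0.25 mM NAD⁺; 30 min RT; ΔRFU.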
Active calls of the source: *; i = inactive. Potency is the fitted concentration of half-maximal effect.

SMILES	KDM5B inh
O=C(NCc1ccc(F)cc1)Nc1cccc(-c2ccc(N3CCOCC3)nn2)c1	i
CC(NC(=O)c1nn(Cc2ccccc2)c(=O)c2ccccc12)c1ccco1 (stereo unspecified)	i
Cc1ccc(-c2nnn(C(C)C(=O)Nc3ccc(C#N)cc3)n2)cc1 (stereo unspecified)	i
CN1CCN(CCNC(=O)CC2CCN(C(=O)c3cc4ccccc4[nH]3)CC2)CC1	i
CC(C)c1nnc(NC(=O)c2cc(=O)c3cc(Cl)cc(Cl)c3o2)s1	i
Cc1ccc(NC(=S)NCC2(N(C)C)CCCCC2)cc1Cl	i
COc1ccc(CN(C(=O)c2cccc(C#N)c2)C2CC2)cc1	i
COc1ccccc1-c1cc(NCCc2ccccn2)c2onc(C)c2n1	i
O=C(Nc1cccc(F)c1)Nc1ccnn1C1CCN(C(=O)CCN2CCCO2)CC1	i
COC[C@@H]1CN(Cc2ccc(C)o2)C[C@H]1C(=O)N(C)C	i
CC(=O)c1c(C)[nH]c(C(=O)Cn2cnc3cc(F)ccc3c2=O)c1C	i
CN1C(=O)c2cccn2CC1CNC(=O)NCCc1ccccc1 (stereo unspecified)	i
C/C=C/C=C/C(=O)NC(C)c1cc(F)ccc1F (stereo unspecified)	i
CC(C)N1CCC(NC(=O)CC23CC4CC(CC(C4)C2)C3)CC1	i
C#CCN1CCCCC1C(=O)NCCc1ccccc1 (stereo unspecified)	i
O=C(c1ccc(C(F)(F)F)cc1)N1CCN(c2nc3ncccc3o2)CC1	i
CCN(Cc1ccncc1)C(=O)CCC[C@@H]1[C@H]2CCCN3CCC[C@@H](CN1Cc1cccnc1)[C@@H]23	28µM*
CCC(C(=O)Nc1cccc2ccccc12)n1cnc2c1c(=O)n(C)c(=O)n2C (stereo unspecified)	i
CC1CCCC(NC(=O)/C=C/c2cccc(C#N)c2)C1 (stereo unspecified)	i
Cc1nn(Cc2nnc(Nc3ccn(Cc4ccccc4Cl)n3)s2)c(C)c1Br	i
CCOc1ccccc1NC(=O)CCS(=O)(=O)c1ccc2c(c1)CCN2C(=O)C1CC1	i
O=C(c1cnccn1)N1CCC(c2nc(C3CC3)no2)C1 (stereo unspecified)	i
COc1cc([C@H]2[C@@H]3CCCC[C@]3(O)CCN2Cc2cccc(F)c2)ccc1O	i
Cc1nnc2n1CCC(NC(=O)c1cnccn1)CC2 (stereo unspecified)	i
O=C(CCNc1c(-c2ccccc2)nc2cnccn12)N1CCCC1	28µM*
SMILES	KDM5B inh
COc1cccc(CN2CCCOCCNC(=O)[C@@H]3CCCC[C@@H]32)c1	i
COCCNC(=O)CCc1ncc(-c2ccc(C)c(C)c2)o1	i
Cc1ccccc1C(=O)N1CCC2(CC1)N=C(c1cccc(Br)c1)NO2	i
Cn1cnc2ccc(-c3cccc(C(F)(F)F)c3)nc2c1=O	i
CN(C)C[C@@H]1CN(Cc2ccccc2)C[C@H]1NC(=O)c1cnco1	i
O=C(NCc1ccco1)c1ccc2c(c1)n(Cc1ccc(F)cc1)c(=O)c1ccnn12	28µM*
Fc1ccc(CN2CCOC[C@H]2c2ncc(-c3ccc(F)cc3F)[nH]2)cc1	i
COc1ccc(-c2nn(-c3ccccc3C)c(OC(C)=O)c2-c2ccc(NC(C)=O)cc2)cc1OC	28µM*
O=C(c1cccc2[nH]ccc12)N1CC[C@@H]2COCCN(Cc3ccncc3)[C@@H]2C1	28µM*
COc1ccc2[nH]c(=O)c(COC(=O)c3ccccc3F)cc2c1	i
CC(OC(=O)c1ccc(CO)cc1)C(=O)c1c[nH]c2ccccc12 (stereo unspecified)	i
COCCN1Cc2ccc(Nc3ccc(OC)cc3)nc2C(C)(C(=O)NC(C)C)C1 (stereo unspecified)	i
COc1ccc(-c2nc(C3CC(=O)N(c4ccc(C)cc4)C3)no2)cn1 (stereo unspecified)	i
COc1ccc(-c2nn(-c3ccccc3)cc2CN2CCN3CCCC3C2)c(F)c1 (stereo unspecified)	i
O=C(Nc1cc(C(F)(F)F)ccc1C(=O)O)c1ccc(F)cc1F	i
CCc1ccc(NC(=O)Cc2c(C)nc3nc(-c4cccs4)nn3c2C)cc1	i
O=c1cc(-c2ccccn2)oc2c(NC3CCOCC3)nccc12	32µM*
CCOc1ccccc1C(=O)NCc1nnc2ccc(-c3ccccc3)nn12	25µM*
O=C1Cc2c(-c3ccccc3)n[nH]c2CN1CCc1ccncc1	i
CCCCCCNC(=O)Cc1csc2nc(C)c(-c3cc(C)n(-c4ccccc4OC)n3)c(=O)n12	28µM*
CC(=O)Nc1cccc(C(=O)NCCn2ccn3nc(-c4ccc(F)cc4)cc3c2=O)c1	i
COc1ccc(OCCNC(=O)c2cn(C)c3ccccc23)cc1	i
CC(=O)NCC(=O)N1CC[C@@H]2COCCN(Cc3ccccc3)[C@@H]2C1	i
Cc1cccc(CNC(=O)c2ccc(-c3nnc4ccc(NC(=O)C5CCC5)cn34)cc2)c1	28µM*
O=C(CC1CCOCC1)Nc1ccc(N2CCOCC2)cc1	i
SMILES	KDM5B inh
COC(=O)C1CCN(C(=O)c2sc3ccccc3c2Cl)CC1	i
CC(NC(=O)NOCc1ccccc1)c1ccccn1 (stereo unspecified)	i
Cn1c(=O)c2c(nc(SCCCC#N)n2Cc2ccc(Cl)c(Cl)c2)n(C)c1=O	i
COCCN1Cc2ccc(NCC(C)C)nc2C(C)(C(=O)NCc2cccnc2)C1 (stereo unspecified)	32µM*
O=C(Cc1ccsc1)NCc1ccccc1	i
O=C(O)CCC(=O)NCCN1CCCC1	i
O=C1CC2(CCN(C(=O)c3ccccn3)CC2)Oc2ccccc21	32µM*
CN(C)CCCOc1ccc(-c2cnc(N)cn2)cn1	32µM*
O=C(c1ccco1)N1CCN(C(=O)c2cc3c(s2)CN(C2CC2)C3)CC1	i
COc1ccc(C)cc1Nc1c2c(nc3ccccc13)CCC2	i
NCC1CCN(Cc2ccco2)C1 (stereo unspecified)	i
C/C(=N\Nc1ccc(Br)cc1)c1ccc2c(c1)Cc1ccccc1-2	i
Fc1ccc(-c2noc([C@@H]3Cc4nc[nH]c4CN3Cc3ccccc3)n2)cc1Cl	35µM*
COCCCNc1nc2c(S(=O)(=O)c3ccc(C)c(C)c3)nnn2c2ccc(Cl)cc12	i
COc1ccc(S(=O)(=O)N2CCC3(CC2)CC(N2CCOCC2)CCO3)cc1 (stereo unspecified)	i
O=C(Nc1ccc(OCc2cccc(F)c2)c(Cl)c1)c1ccncc1	i
COc1ccc(C(=O)NCCn2ccn3nc(-c4ccc(F)cc4)cc3c2=O)cn1	25µM*
CCC(C(=O)OCC(=O)c1c(C)[nH]c2ccccc12)c1ccccc1 (stereo unspecified)	i
Cc1ccc(C)c(S(=O)(=O)Nc2ccc3oc(C)nc3c2)c1	i
Cn1ccc(NC(=O)[C@@H]2C[C@@H](c3ccc(F)cc3)N(CCOc3ccccc3)C2)n1	i
CCCCc1ccc(NC(=S)N(Cc2ccccc2)Cc2ccccc2)cc1	i
Cc1ccc(-c2ccc(=O)n(CC(=O)Nc3c(C)cccc3C)n2)cc1S(=O)(=O)N1CCCCC1	i
COc1cc(F)ccc1-c1cc(C(=O)NCc2cnn(C)c2)c2c(c1)N(C)CCO2	40µM*
